Reference: PubChem BioAssay AID1508600 (Functional Genomics Laboratory (NCATS/FGL), 2020)
Among all 53,000 sequences or so, about 3,700 (7%) were called active. Only a selection was taken, and actives are over-represented in it overall. Unmarked numbers belong to inactive results.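 How the source made its calls: active means gene knockdowns whose robust z-score for IL-1 alpha signal is at least 2 or at most -2, so actives lie on both sides; inactive means the rest.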

Assay: Components of the Cytosolic LPS Sensing Pathway: Gene Identification via Genome-wide siRNA Screen
Conditions: RAW264.7 macrophages, IL-1a HTRF, actives lie on both sides, screened at 100 nM (by protocol), cells primed 5 h with Pam3CSK4 first
Excerpt: Non-canonical inflammasome activation by cytosolic LPS is a critical component of the host response to Gram-negative bacterial infection, however we lack a comprehensive understanding of the cellular processes that control this pathway. Here we describe a genome-wide siRNA screen to identify genes regulating the mouse macrophage IL-1 alpha response to cytosolic LPS.
RAW264.7 cells were maintained in complete DMEM media, comprising DMEM with 4.5 g/L glucose, 10% FBS (Gemini Bio-Products, West Sacramento, CA), 2 mM Glutamine (Lonza) and 20 mM HEPES (Lonza), hereafter complete DMEM.
The RNAi screen was conducted in 384-well format using the Ambion Silencer Mouse Genome siRNA Library (#4391425), which consists of three unique, nonoverlapping, nonpooled siRNAs for each of 17,000 gene targets. siRNA reagents ([…]) were stamped into 384-well white flat-bottom microplates (Corning, 3570) using a Velocity11 VPrep liquid handling system (Agilent) integrated into a BioCel robotic platform (Agilent) in columns 1-22, leaving columns 23-24 empty for negative (Ambion, Negative control #1) and positive (mouse Casp4) controls, respectively. The median value of each plate's negative control column was used to normalize sample wells, and the positive control was used to assess transfection efficiency and assay performance.
Lipofectamine RNAiMAX Transfection Reagent ([…]; Invitrogen) was added in […] serum-free, antibiotic-free media to plate wells using a Thermo Scientific Matrix WellMate and Microplate Stacker. Plates were incubated for 45 min at room temperature to allow for the sufficient formation of siRNA-lipid complexes. Cells were seeded at a density of 1x10^4 cells per well in 20 microL media containing 20% (vol/vol) FBS without antibiotics. The final concentration of siRNA in each well was 100 nM. Cells were cultured for 48h at 37 degrees C in 5% CO2 before addition of […] of TLR ligand Pam3CSK4 for 5 hours. The medium was then removed, replaced with […] growth media and cell were transfected with […] of LipidA and TransIT-TKO (Mirus) for 24 hour. At the end of the LipidA treatment, […] of supernatant was transferred to a 384 Greiner Bio-one non-binding low volume plate and […] of IL-1a HTRF reagent (Cisbio, 62MIL1APEH) was added and incubated at room temperature overnight. The plates were read on an EnVision plate reader (PerkinElmer). Cell viability was measured by adding 20ul Cell Titer Glo to the original plate and running a luminescence read on the EnVision. The quantified IL-1a signal for each siRNA gene-targeted well was divided by the median of the negative control wells and multiplied by 100 to achieve a negative control normalized value for each well/siRNA. This normalized value was then used to generate a robust z-score by first taking the log of each value and then by subtracting the median and dividing by the […].

Row | Sequence | z-score
1 | CCAUAAAUCAUGAACUGGUTT against Sesn3 | -1.41
2 | GGAAGAGGUGAAUGAUAAATT against Bmi1 | 1.51
3 | GGUAGUUAACACAAAAUUGTT against 4932438H23Rik | 0.334
4 | GGUUUAUGCAAUGAAGCUUTT against Rock2 | -0.0928
5 | GCGACAACUUAAAGACCGGTT against Cand2 | 0.0878
6 | CCCUCACAGUAACCUGUCGTT against Espl1 | -2.56 (active)
7 | UUCGCUCUUGGUCCCUUCATT against Olfr1322 | 1.06
8 | GCAGCACGAACUGAUGACGTT against Plcd3 | -2.18 (active)
9 | GGCUUUGUCUACACUUUCATT against Olfr1308 | -1.02
10 | GGAAAUCCAGAAGCGUGUGTT against Gtpbp3 | -0.436
11 | GGAAUUCCACCUAAAAUUGTT against Ttn | 1.32
12 | GGUAAAAGCUACCAUUCAGTT against Ap2a2 | -0.947
13 | GGAAUGACAAGAUUAUUGUTT against Ercc3 | 0.157
14 | GGGUACAUCUAACUUGAAUTT against Tnfrsf10b | -0.411
15 | GGAGAUCUUCAAUAUGUUATT against Supt6 | -2.25 (active)
16 | GGCUUCAUAAGAUCAAAGATT against Lca5l | -2.88 (active)
17 | CCCAUGCUUGGAAUAAUUATT against Man1a | 0.00246
18 | GGAGAAGAUGUGGAGACAUTT against Edf1 | -1.3
19 | GGGUUUUUGAUGAUGAUUCTT against Htatsf1 | -0.66
20 | GGUACUAAAUCAAACAUCCTT against Angpt1 | 0.578
21 | GGCCUAUAUUGAUGAUUUUTT against 4930503L19Rik | 2.31 (active)
22 | CGACCAUCUUUACUUUAUCTT against Cilk1 | 1.61

Row | Sequence | z-score
23 | GGCAUAGUGAAUUUAGUCUTT against Iqub | 0.526
24 | GGACUGUGAACAACUUUCGTT against Tcim | -1.07
25 | GGCACUUCUUAAUCCCACATT against Nfe2 | -2.41 (active)
26 | GGGUCUCUAAGUGCUCCGUTT against Sfxn2 | 0.433
27 | GGGCUCUUUAGUACUAGAATT against Spn | -0.612
28 | GGGCUUCACCCUCAUACAATT against Pirt | 2.26 (active)
29 | GGUUGCUAUGAUUUUUGUUTT against Itsn1 | 0.52
30 | GGCUUUCAAGACACUUCUUTT against Ccl6 | -1.6
31 | GGUUUUAUUAACUCUGUGATT against Olfr1013 | 0.453
32 | GGAGAACUUCCUAUACUAUTT against Apobec2 | 0.448
33 | GGAGUGAUAGUCAUCAAUGTT against Olfr357 | -0.464
34 | GCUGUGUGCCACUUUAUGUTT against Ebna1bp2 | 0.583
35 | GGGAGUAAAGAAAAUGUUATT against Atxn2 | -0.112
36 | GUUUUUCAUACAGUAGUAGTT against Vmn1r27 | 0.42
37 | GCAAACGACUGUGACAAAATT against Ly6m | -0.0028
38 | GGUGAGAUUACUGAAAGAATT against Plod2 | -0.0899
39 | GGAGGAAAAUCAGACAGGATT against Olfr1419 | -0.13
40 | GGCCUGUUUUUGCAUUUUATT against 9030612E09Rik | -0.0316
41 | GCAUUUAAGGACCUUGUAATT against Olfr813 | -1.5
42 | GAAAGAAACGGCAGAUUGCTT against Vmn2r122 | 0.133
43 | GGAGUACUGGGCAUAUAAATT against Slc29a3 | -0.324
44 | GGAGCAGAUGAGAUCCAAGTT against Cdc42se1 | -0.256

Row | Sequence | z-score
45 | GGACAGAGCAUCACAGAAGTT against Tmem154 | -2.33 (active)
46 | GGAUGUGACUCAGAUUGGGTT against Tmem171 | 0.0209
47 | GCAGACUCCCAUGUGGAUUTT against 1700067K01Rik | 1.96
48 | GGGAUCAACAUUUACCGAATT against Ablim1 | 0.596
49 | GCCAGUAUUAGCCUAGAUCTT against Vstm5 | -1.65
50 | GGAAGAGUGUCUAAAUGUATT against Cbwd1 | 0.849
51 | GCCGGCUGUAUUCAGUACGTT against Hoxc9 | 3.06 (active)
52 | GCUUCUAGGGACCUAUUAATT against Dhx30 | -0.0854
53 | GGAAGGAAGGAAUAAAACUTT against Fitm2 | -0.981
54 | GGUACUUCUCAUGGAUAAATT against Vps45 | -0.234
55 | GGCUCCAAGCACUAAAUAATT against B130024G19Rik | 0.168
56 | CCAGUGAUAACUCUCUUGUTT against A830039N20Rik | 1.23
57 | GGUUAGAAUAUGCAGAACATT against Arntl | -0.525
58 | GCCAGAGAUUCCUCAACGATT against Rpp21 | -2.48 (active)
59 | CCUCCGGAGUAUAAACAAUTT against Nr1i3 | 0.21
60 | GGGAAAGCAUCGUAGACUCTT against Eid2 | 0.0738
61 | GGAGUUUGCCAGUCAGAUCTT against Ralgps1 | -2.11 (active)
62 | GGCAUGAGCUAUCAGGACUTT against Efcab6 | 1.37
63 | GCUGAUCAGAGACCAUUACTT against Cmss1 | -2.26 (active)
64 | GGUAUUAUGACCAGAUUAUTT against Plxnb3 | 0.736
65 | GCCUAUUGUCAGAAAAGUUTT against Usp4 | -0.385
66 | GGAAGAUUUCUUCAAACGCTT against Lhx4 | -0.167

Row | Sequence | z-score
67 | GGACCUCAGCGAAGACAAUTT against Cd300e | 0.114
68 | GCUUGUAUUGCUUGUCUUUTT against Olfr172 | 1.89
69 | CGUGGAUGAUACCAAAAUGTT against Igsf21 | -0.73
70 | CGCAUUACAUUAGCCAAAATT against Ttc28 | 1.21
71 | CCACAUGAACAAUUUGGGCTT against Rpl9 | 0.0288
72 | GCUUACUGUCCCUUAAGUUTT against Msantd1 | 2.45 (active)
73 | GGGUUUGUUAAGUCCUGUGTT against Gsdmc | -2.09 (active)
74 | CCUAAGAUGAUCGUAGGCUTT against Olfr1221 | -0.643
75 | GGAGAGCUCUAUGGAUCGATT against Fgf16 | 0.784
76 | GGUCUACUGACUCAAAGUCTT against Mrps33 | 2.2 (active)
77 | GGAAACAAAAGGAUUUCUGTT against Fbxl13 | 1.24
78 | GGAACCGCUGAUGCUUAAGTT against Ctsl | -0.726
79 | GCACUCUGUUCAGCUAAAATT against Tafa3 | 2.16 (active)
80 | GGAUUGUCAGAAAUCCUGATT against Adat2 | -1.22
81 | GGUCUUUUGUAAAAACCCUTT against Sytl2 | 0.099
82 | GGAGAUAAAUGUGUAGACCTT against Matn3 | 0.915
83 | GGAAGAGGAUAGGCAGGAATT against Gfer | 2.03 (active)
84 | GGUGGAGCAGAUGAAGAACTT against Hspbp1 | 0.447
85 | GGAAAAAGAUAGAACCAGATT against Larp1b | -0.177
86 | GGUUUUAAGCUUGCUUAUGTT against Ucma | 0.4
87 | GGUUUGUGGUGAACUUUCATT against Lgals9 | 0.707
88 | GCAUUUGGAAUUUACCAUGTT against Wdr47 | 1.13

Row | Sequence | z-score
89 | GGUUAUAGCAUCCUUAACUTT against Tmem208 | 1.06
90 | GGUGUUGAGAAGAAAAAUATT against Spz1 | 1.68
91 | CCGUUUACGGCCACUAACUTT against Phkg2 | 3.68 (active)
92 | GGUAUCCAAGAAAACCUAUTT against Tnmd | 0.475
93 | GGAGAAGAAAAAGAAGGACTT against Pak1 | -0.932
94 | GCCCGGUAAAGGUAUCCAUTT against Trp53bp1 | 0.384
95 | CCGGAGUGACCAUAUUCGUTT against Fgr | -0.446
96 | GCAAUCUGUUUAGAGAGAGTT against Slc10a5 | -1.16
97 | CCAAAGUCUGUUAAUGGGUTT against 4921517D22Rik | 0.401
98 | GCCUUUAUAGUCUUAAGCATT against Ndc1 | -0.209
99 | GCCUUUACACUAAUGAUAATT against Cilp | 0.455
100 | GCAGAGUGACUUUGAAGCGTT against Klf10 | 0.844
101 | GCCAUUUGUCCACAAAAUGTT against Ces2g | -2.06 (active)
102 | GGUCUGGUGUUGUAGGAUATT against Map1lc3b | 2.71 (active)
103 | GCUCAGCAAUACUUCCUACTT against Itgal | -0.188
104 | GGCCUUUAAGAGUUUCCAUTT against A230052G05Rik | 2.1 (active)
105 | GCCGAUACUUGAGCCAGUUTT against Srd5a1 | 0.477
106 | CCCUCAAUGCUGGAAAACCTT against Nol4 | -1.43
107 | GCACAUCUUGGACCGUUUCTT against Lhx3 | 0.851
108 | GGGCCUUCAAAAAACUGCCTT against Eva1b | 1.75
